Data as given in ChEMBL document CHEMBL3988442, “University of Dundee, Small-Polar-MMV Screening Library” (2021).
For some of these results: Results with a measured potency or affinity are listed apart.

Columns and labels:
Design in all cases: scale not given: direction of the effect not stated beside the values
[1] = biological target: Protein translocase subunit SecA (Escherichia coli (strain K12)) (UniProt P10408); experiment: Assay to Identify E. coli SecA ATPase Inhibitors; assay type: functional; conditions: 30 µM
Protein translocase subunit SecA (Escherichia coli (strain K12)), sequence (P10408 whole entry): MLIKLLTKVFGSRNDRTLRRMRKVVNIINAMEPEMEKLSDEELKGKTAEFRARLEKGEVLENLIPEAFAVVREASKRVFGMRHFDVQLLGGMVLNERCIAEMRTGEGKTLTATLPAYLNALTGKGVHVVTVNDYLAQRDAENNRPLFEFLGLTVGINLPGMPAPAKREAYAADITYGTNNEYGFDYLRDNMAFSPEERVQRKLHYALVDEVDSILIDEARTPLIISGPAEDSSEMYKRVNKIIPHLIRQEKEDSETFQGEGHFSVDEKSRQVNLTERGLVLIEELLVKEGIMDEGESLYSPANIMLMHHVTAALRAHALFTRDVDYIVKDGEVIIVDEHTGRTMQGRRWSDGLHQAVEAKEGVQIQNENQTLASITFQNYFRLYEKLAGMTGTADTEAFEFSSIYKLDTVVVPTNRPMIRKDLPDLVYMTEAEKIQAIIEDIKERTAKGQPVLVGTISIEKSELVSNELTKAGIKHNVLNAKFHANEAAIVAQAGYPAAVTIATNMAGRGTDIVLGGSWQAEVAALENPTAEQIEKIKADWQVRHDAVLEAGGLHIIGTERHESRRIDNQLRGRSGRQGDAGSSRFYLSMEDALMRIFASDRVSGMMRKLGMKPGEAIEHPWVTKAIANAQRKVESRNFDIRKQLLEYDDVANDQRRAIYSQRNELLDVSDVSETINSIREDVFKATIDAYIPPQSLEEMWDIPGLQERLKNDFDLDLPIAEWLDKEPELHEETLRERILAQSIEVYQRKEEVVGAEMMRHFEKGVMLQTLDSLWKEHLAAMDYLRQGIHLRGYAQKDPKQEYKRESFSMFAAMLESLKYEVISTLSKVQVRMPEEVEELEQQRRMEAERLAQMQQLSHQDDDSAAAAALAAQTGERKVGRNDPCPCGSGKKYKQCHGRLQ

[2] = biological target: T1, Ubiquitin-activating enzyme e1, putative (Leishmania donovani (strain BPK282A1)) (UniProt E9BSI1); experiment: Leishmania donovani Ubiquitin Activating Enzyme (LdE1); assay type: functional; conditions: 30 µM
T1 sequence (whole entry): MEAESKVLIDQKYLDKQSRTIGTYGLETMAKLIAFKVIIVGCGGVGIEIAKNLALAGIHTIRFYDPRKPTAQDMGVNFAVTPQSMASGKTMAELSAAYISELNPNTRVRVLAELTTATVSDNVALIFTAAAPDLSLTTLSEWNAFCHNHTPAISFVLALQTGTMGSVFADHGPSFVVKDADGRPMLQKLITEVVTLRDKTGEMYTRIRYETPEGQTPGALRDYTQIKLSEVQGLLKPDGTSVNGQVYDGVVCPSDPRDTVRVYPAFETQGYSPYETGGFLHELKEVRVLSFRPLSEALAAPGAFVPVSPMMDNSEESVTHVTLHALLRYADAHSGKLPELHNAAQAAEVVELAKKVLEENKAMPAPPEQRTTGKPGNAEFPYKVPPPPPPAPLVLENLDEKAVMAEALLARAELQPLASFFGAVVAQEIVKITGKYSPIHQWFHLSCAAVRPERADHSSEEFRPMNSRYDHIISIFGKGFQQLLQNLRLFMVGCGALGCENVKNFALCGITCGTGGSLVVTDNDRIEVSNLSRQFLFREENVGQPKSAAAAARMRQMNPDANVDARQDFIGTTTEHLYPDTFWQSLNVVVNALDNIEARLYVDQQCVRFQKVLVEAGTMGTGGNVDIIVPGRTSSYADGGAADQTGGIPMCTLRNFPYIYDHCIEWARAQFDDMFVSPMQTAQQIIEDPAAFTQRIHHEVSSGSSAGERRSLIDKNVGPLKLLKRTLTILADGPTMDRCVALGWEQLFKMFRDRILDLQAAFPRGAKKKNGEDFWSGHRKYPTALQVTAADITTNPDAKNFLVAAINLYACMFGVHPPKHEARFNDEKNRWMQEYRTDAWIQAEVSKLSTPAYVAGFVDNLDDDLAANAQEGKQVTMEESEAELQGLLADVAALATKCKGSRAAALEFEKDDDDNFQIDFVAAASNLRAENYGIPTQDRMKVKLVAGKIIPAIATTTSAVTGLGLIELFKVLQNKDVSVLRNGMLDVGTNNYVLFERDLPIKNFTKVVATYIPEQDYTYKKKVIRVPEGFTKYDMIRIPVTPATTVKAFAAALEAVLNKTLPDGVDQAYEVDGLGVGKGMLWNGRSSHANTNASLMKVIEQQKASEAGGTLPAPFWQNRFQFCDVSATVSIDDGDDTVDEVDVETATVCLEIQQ

[3] = biological target: AMP-activated protein kinase, AMPK (Homo sapiens) (UniProt P54646+O43741+P54619+Q9UGJ0+Q9Y478+Q13131+Q9UGI9); experiment: AMP-dependent Kinase enzyme assay. An in vitro enzyme assay that detects ADP turnover that is directly proportional to AMPK activity. This uses naive AMPK that is activated during the assay with MK-8722; assay type: functional; conditions: 30 µM
[4] = biological target: Sialic acid-binding Ig-like lectin 9 (Homo sapiens) (UniProt Q9Y336); experiment: Hs-Siglec9 ALPHAscreen SOP 20170721; conditions: 10 µM
Sialic acid-binding Ig-like lectin 9 (Homo sapiens), sequence (Q9Y336 whole entry): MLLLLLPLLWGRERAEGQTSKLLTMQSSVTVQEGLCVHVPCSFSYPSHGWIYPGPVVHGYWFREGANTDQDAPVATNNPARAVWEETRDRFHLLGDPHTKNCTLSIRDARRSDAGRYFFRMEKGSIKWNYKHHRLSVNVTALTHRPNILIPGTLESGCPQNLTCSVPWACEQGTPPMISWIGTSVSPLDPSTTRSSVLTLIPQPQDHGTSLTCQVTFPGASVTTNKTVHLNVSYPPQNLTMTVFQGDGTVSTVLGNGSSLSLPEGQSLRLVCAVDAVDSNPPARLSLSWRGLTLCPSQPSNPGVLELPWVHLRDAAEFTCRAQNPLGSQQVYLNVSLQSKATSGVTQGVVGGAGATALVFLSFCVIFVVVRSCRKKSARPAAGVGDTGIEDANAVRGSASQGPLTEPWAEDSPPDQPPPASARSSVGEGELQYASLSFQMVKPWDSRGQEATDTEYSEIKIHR

[5] = tested on: Trypanosoma cruzi; experiment: Trypanosoma cruzi phosphomannomutase and mannose-1-phosphate guanylyltransferase assay; assay type: functional; conditions: 10 µM
[6] = biological target: T2, Arginase-2, mitochondrial (Homo sapiens) (UniProt P78540); experiment: in vitro enzyme assay to detect the production of urea directly proportional to the activity of Arginase II; assay type: functional; conditions: 33.3 µM; also: in the data most compounds retested in dose-response had high values
T2 sequence (whole entry): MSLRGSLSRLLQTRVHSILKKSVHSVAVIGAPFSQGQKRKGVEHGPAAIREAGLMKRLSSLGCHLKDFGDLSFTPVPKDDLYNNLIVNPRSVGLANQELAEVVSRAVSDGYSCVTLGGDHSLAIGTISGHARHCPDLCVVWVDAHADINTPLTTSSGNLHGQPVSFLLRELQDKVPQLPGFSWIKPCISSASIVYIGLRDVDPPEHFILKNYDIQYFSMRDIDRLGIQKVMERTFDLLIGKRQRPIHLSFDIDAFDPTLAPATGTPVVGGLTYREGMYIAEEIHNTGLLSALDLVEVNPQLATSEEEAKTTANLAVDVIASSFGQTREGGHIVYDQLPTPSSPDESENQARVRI

[7] = biological target: T3, Proteasome subunit beta (Trypanosoma cruzi) (UniProt O96673); experiment: Trypanosoma cruzi proteasome chymotrypsin-like activity (TcProtChymo) assay.; also: in the data most compounds retested in dose-response had high values; assay type: functional; conditions: 9.37 µM
T3 sequence (whole entry): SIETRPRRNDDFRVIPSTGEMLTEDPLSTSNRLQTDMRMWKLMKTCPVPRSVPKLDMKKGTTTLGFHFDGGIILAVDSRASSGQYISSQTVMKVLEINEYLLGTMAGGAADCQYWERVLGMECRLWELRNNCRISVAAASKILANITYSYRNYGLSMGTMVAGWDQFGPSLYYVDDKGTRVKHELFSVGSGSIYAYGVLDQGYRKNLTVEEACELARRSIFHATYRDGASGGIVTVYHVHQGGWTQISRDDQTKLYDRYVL

[8] = organism: Homo sapiens; experiment: To identify inhibition of the IFN signalling (Jak-Stat) pathway via expression of an eGFP reporter gene under the control of an IFN-stimulated response element (ISRE) containing MxA promoter.; assay type: functional; conditions: 30 µM
[9] = biological target: T4, Tyrosyl-tRNA synthetase, putative (Trypanosoma cruzi (strain CL Brener)) (UniProt Q4DSP6); experiment: Trypanosoma cruzi tyrosyl tRNA synthetase (TcYRS) _High Tyrosine SOP; assay type: functional; conditions: 30 µM; also: in the data most compounds retested in dose-response had high values
T4 sequence (whole entry): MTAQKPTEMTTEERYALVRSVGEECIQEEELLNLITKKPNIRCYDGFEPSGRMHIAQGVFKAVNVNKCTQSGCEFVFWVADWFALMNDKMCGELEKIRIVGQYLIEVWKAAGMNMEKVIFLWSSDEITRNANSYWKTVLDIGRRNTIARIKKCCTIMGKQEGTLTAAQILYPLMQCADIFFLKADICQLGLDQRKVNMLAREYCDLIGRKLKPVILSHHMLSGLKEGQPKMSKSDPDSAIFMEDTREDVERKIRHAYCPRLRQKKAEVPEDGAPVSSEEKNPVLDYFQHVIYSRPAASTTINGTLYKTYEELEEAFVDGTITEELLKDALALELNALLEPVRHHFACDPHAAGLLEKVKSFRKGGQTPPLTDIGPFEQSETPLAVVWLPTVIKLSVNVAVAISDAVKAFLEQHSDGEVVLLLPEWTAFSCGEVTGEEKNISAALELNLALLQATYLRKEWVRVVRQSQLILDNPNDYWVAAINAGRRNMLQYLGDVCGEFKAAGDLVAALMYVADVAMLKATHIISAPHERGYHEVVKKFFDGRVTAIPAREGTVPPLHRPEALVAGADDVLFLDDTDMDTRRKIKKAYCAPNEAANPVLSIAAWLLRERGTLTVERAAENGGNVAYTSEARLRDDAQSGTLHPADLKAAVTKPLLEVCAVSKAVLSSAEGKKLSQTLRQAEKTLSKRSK

[10] = biological target: T4, Tyrosyl-tRNA synthetase, putative (Trypanosoma cruzi (strain CL Brener)); experiment: Trypanosoma cruzi tyrosyl tRNA synthetase (TcYRS) SOP; assay type: functional; conditions: 30 µM
[11] = biological target: Chromo domain-containing protein 1 (Saccharomyces cerevisiae (strain ATCC 204508 / S288c) (Baker's yeast)) (UniProt P32657); experiment: ScCHD-1 Enzyme Inhibition Assay; assay type: functional; conditions: 30 µM; also: in the data most compounds retested in dose-response had high values
Chromo domain-containing protein 1 (Saccharomyces cerevisiae (strain ATCC 204508 / S288c) (Baker's yeast)), sequence (P32657 whole entry, the tested form may be a part): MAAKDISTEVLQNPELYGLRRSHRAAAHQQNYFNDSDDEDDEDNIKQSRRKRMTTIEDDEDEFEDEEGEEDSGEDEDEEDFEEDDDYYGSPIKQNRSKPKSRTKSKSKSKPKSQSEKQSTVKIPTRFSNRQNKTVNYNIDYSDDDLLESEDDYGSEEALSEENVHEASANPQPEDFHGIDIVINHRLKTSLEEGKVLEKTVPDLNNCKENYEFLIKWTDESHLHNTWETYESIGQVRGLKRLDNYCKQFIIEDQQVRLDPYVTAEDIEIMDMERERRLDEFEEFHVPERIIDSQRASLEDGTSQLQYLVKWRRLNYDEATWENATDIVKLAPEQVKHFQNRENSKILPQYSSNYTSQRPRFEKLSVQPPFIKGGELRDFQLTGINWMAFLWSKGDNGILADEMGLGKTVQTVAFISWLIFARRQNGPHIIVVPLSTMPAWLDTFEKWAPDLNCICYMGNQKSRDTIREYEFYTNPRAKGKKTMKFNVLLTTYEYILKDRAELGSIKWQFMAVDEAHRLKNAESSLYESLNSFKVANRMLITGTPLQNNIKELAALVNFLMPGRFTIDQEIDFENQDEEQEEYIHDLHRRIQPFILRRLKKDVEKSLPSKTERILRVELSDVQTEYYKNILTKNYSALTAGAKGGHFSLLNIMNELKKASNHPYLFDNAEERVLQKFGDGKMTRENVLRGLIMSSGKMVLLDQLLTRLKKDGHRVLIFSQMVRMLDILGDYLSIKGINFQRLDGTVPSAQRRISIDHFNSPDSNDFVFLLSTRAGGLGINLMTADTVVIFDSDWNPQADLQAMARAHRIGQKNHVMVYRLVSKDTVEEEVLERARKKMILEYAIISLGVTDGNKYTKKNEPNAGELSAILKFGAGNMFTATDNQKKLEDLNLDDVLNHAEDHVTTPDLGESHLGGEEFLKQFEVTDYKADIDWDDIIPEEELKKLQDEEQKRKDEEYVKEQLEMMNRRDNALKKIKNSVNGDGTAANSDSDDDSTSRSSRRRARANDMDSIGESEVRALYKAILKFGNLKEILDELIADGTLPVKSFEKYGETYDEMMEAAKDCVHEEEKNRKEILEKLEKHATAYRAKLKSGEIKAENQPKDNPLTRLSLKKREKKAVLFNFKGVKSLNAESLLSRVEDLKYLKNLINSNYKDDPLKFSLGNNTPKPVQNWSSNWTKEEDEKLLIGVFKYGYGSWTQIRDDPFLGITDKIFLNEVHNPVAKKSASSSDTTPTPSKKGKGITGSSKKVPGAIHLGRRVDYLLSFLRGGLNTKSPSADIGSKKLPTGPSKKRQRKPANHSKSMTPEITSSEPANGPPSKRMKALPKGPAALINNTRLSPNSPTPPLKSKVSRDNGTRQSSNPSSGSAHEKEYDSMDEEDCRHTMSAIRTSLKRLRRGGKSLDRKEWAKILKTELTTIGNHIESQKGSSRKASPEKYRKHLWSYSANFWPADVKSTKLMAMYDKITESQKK

Compound | Percent Effect [1] | Percent Effect [2] | Percent Effect [3] | Percent Effect [4] | Percent Effect [5] | Percent Effect [6] | Percent Effect [7] | Percent Effect [8] | Percent Effect [9] | Percent Effect [10] | Percent Effect [11]
CN1CCN(Cc2nc3ccccc3[nH]2)[C@H]2CS(=O)(=O)C[C@H]21 | -1.9% | 8.11% | -2.29% | -1.77% | -1.07% | -1.24% | 13.1% | 5.83% | 10.8% | 18.5% | -2.69%
O=C(NC1CCC1)[C@@H]1C[C@@H]2CCN(Cc3cccs3)C[C@@H]2O1 | -2.68% | -2.67% | 10.9% | -2.43% | -0.197% | 2.56% | 7.67% | 28.3% | 3.19% | 11.5% | -2.54%
CN(Cc1ccsc1)C(=O)CN1CCCC1Cn1cccn1 (configuration not stated) | -3.48% | -18.2% | 2.08% | -4.38% | 5% | -1.05% | 3.8% | -6.97% | 11.4% | 7.06% | 4.97%
O=C(CCc1cscn1)NS(=O)(=O)c1ccc2c(c1)CCC2 | -5.7% | 15.3% | -13.9% | 36.9% | 7.29% | 22.5% | 3.33% | 5.07% | 3.16% | 15.4% | -4.74%
CN1CCN(Cc2ccccc2CNC(=O)c2ccc(Br)cc2)CC1 | -4.93% | 8.11% | -2.99% | 8.77% | 0.0978% | 1.24% | 5.92% | -4.85% | 3.23% | 16.1% | -1.46%
Cc1cc(O)nc(C2CCCN(Cc3ccncc3)C2)n1 (configuration not stated) | -0.276% | 14.9% | 4.7% | -7.91% | 3.75% | -0.696% | 10.4% | -0.951% | 1.07% | 11.7% | -12.3%
CCC(O)CNC(=O)C1(N(C)Cc2ccccc2)Cc2ccccc2C1 (configuration not stated) | -4.2% | 2.67% | 3.26% | -1.75% | -2.63% | 3.12% | 8.72% | -26.6% | 1.64% | 8.64% | -5.97%
CCc1noc(C2CCCCN2C(=O)c2ccn(C3CCCC3)n2)n1 (configuration not stated) | -3.89% | 20% | -10.1% | -4.33% | 5.89% | -15.3% | 13.7% | 24.3% | 9.52% | 12.8% | -15.7%
CC(C(=O)N1CCN(c2ccccc2Cl)CC1)n1cncn1 (configuration not stated) | -2.18% | 11.4% | 2.71% | 2.76% | 1.33% | -1.07% | 15.3% | 5.34% | 0% | 10.1% | -25.6%
c1cnc2c(C3CCN(Cc4ccsc4)CC3)n[nH]c2n1 | -4.33% | 20.3% | 10.3% | -8.48% | 5.14% | -1.62% | 17.9% | 18.2% | 3.23% | 9.09% | 20.2%
Cc1ccccc1Cc1cnc(NC(=O)C2CNC(=O)N2)s1 (configuration not stated) | -3.2% | 3.8% | -1.9% | 0.365% | 2.36% | -4.95% | 13.7% | 22.3% | 2.08% | 15.2% | -23.7%
Cc1nn(C)c(N2CCOCC2)c1CNCc1ccc(Cl)s1 | -3.24% | 10.4% | 2.59% | -1.94% | 2.06% | 1.9% | 9.62% | 11.3% | 11.4% | 25.9% | -8.79%
CC(c1nc(C2CC2)no1)N1CCN(Cc2ccccc2F)CC1 (configuration not stated) | -2.5% | 3.8% | 3.7% | 3.98% | -0.718% | 2.8% | 1.2% | -11.4% | 2.08% | 7.59% | -0.861%
Cc1cnn(CCC(=O)N2CCC(Nc3cccnn3)CC2)c1 | -6.66% | 5.41% | 1.21% | 3.62% | -5% | -2% | -3.6% | 16.4% | 0.493% | -8.64% | 2.32%
O=C1CC2(CCN(S(=O)(=O)C3CC3)C2)CN1c1cncnc1 (configuration not stated) | 1.95% | 16% | -1.36% | -1.59% | 1.54% | -50.7% | 9.74% | 5.32% | 6.25% | 27.5% | -4.67%
Cc1nc(C)n(CC2CN(CCc3ccncc3)CCO2)n1 (configuration not stated) | -1.44% | 5.48% | 1.35% | 6.79% | 0.979% | 3.64% | 10.3% | 16.9% | 4.3% | 10% | -5.67%
Cc1cccc(C2(C(=O)NCCCn3cccn3)CC2)c1 | -2.92% | 19.2% | -1.18% | 14.6% | 2.94% | 17.3% | 10.5% | 8.26% | 3.23% | 15% | -6.34%
